In all, about 16,000 sequences were measured (“Z-score”: median about -0.37, highest 2% from about 3.1 on). Many of the other results were omitted from the sample, so the highest values are more common in it than they were.
The sequences below were run on RBM10 RRM1-ZnF-RRM2 (GST-tagged construct) (assay: RNAcompete 7-mer binding Z-score; higher = stronger binding preference).
Method: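 RNAcompete: 20 pmol GST-tagged RBM10 RNA-binding constructs were incubated with a designed RNA pool of about 241,000 sequences up to 41 nt (1.5 nmol) on glutathione beads for 30 min at 4 °C and washed. Bound RNAs were identified by microarray hybridisation. Each RNA 7-mer is scored by a one-sided Z-score of its enrichment, computed over probes that contain the 7-mer within longer pool sequences.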

| Sequence | RNAcompete 7-mer binding Z-score |
| --- | --- |
| CUUACAA | -0.785 |
| GGAGCGA | 2.9 |
| UUCAAUA | -0.151 |
| GGGGGGA | 2.69 |
| UAGGAAG | 1.94 |
| AGAGGGG | 1.94 |
| CGUUGGA | 0.548 |
| UACCGAA | -0.428 |
| CGAGGAU | 1.1 |
| CAGGGGA | 2.8 |
| UGGGACG | 2.27 |
| GUCGAGG | 1.9 |
| GGAUUGC | 0.88 |
| GAGGGCU | 1.27 |
| GGUAUGA | 1.89 |
| AUAGUGG | 1.69 |
| CAUGGAA | 1.36 |
| GUUACUC | -0.581 |
| UUGCUGA | -0.486 |
| AGUCUGU | -0.482 |
| UGGAGAG | 2.12 |
| AUGGAAA | 2.62 |
| AUGAGGG | 4.32 |

| Sequence | RNAcompete 7-mer binding Z-score |
| --- | --- |
| AGUAUUG | 0.024 |
| GAGCGGG | 3.33 |
| UCACCAA | -0.65 |
| CCGGGUA | 0.814 |
| AGUGGGC | 2.96 |
| CCGUCCA | -0.704 |
| GGUAGAG | 3.68 |
| CGUUUGC | -0.766 |
| GUAUGGG | 4.06 |
| CUACUAU | -0.657 |
| GCGUGAG | 1.01 |
| CCAGGGA | 1.51 |
| GAGGGUC | 1.39 |
| UGAGGCA | 1.31 |
| AGGAGUG | 2.8 |
| UCGAGGG | 1.93 |
| AAGAAGU | 0.818 |
| AGGAAGG | 4.46 |
| UUGGGGC | 2.04 |
| CAGGGUC | 1.42 |
| GGGAUGU | 2.88 |
| CGUGGGC | 2.21 |
| GUCCAAA | -0.424 |

| Sequence | RNAcompete 7-mer binding Z-score |
| --- | --- |
| AGGUGGU | 2.19 |
| GGUGCCC | 0.0495 |
| UGUGUGG | 1.79 |
| UCUCCCA | -0.697 |
| GAAGGCA | 2.46 |
| AUGGGUU | 2.86 |
| GUAGGGG | 4.66 |
| CAUUUCU | -0.872 |
| AACACGU | -0.3 |
| AAGAUGU | 0.13 |
| UUCGGCU | -0.61 |
| CAUAAGG | 0.548 |
| AAGGGGU | 4.33 |
| GCGUGUG | 0.618 |
| UGCUCCC | -0.821 |
| UUAAGGA | 0.982 |
| GAUCGGA | 0.785 |
| GGGAAAG | 4.49 |
| ACGGAAC | 0.785 |
| GAACGGC | 0.84 |
| AUAGAGA | 0.501 |
| UCGAAAG | -0.00148 |
| UGUGGCC | 0.0459 |

| Sequence | RNAcompete 7-mer binding Z-score |
| --- | --- |
| GAAAAGG | 4.73 |
| CGCACGG | -0.0124 |
| CAAUGCA | -0.362 |
| GGGUACU | 2.05 |
| UAGUGGA | 1.52 |
| AUGUAGA | 0.243 |
| GUUGGGG | 3.69 |
| UGGGGCG | 2.66 |
| UGCAACC | -0.504 |
| CACUGAG | -0.209 |
| GGGGGAU | 2.89 |
| CUCAACA | -0.704 |
| GCGGGGU | 3.77 |
| GUUUUGU | 0.024 |
| UCAUACA | -0.464 |
| GUCCGUA | -0.471 |
| GGGGUGA | 3.52 |
| AUAAGCU | -0.391 |
| UGAGGUA | 1.87 |
| ACUCACG | -0.708 |
| UCUGAUC | -0.876 |
| CGUAGAG | 0.636 |
| UGGGGGU | 3.25 |

| Sequence | RNAcompete 7-mer binding Z-score |
| --- | --- |
| AUGGGGU | 3.91 |
| CGCUAAU | -0.628 |
| AUGCUCA | -0.766 |
| GGACUUG | 0.319 |
| UAAAGGA | 1.64 |
| AGGGUAU | 3.41 |
| CUUCCAU | -0.799 |
| GAGGGGU | 3.64 |
| UACACAU | -0.5 |
| CGGAAUA | 0.65 |
| UAGGGUG | 4.51 |
| GGAAGGU | 3.94 |
| CCAAGGG | 1.05 |
| CAGGGAU | 2.41 |
| UGGGGGG | 3.39 |
| GGGGUAC | 2.82 |
| CCACGAA | -0.544 |
| UAGGGUC | 2.16 |
| GGAGGUU | 2.23 |
| CUAACCC | -0.766 |
| GAUUGGG | 3.64 |
| CUGCUCU | -0.923 |
| AACCGUG | -0.00148 |

| Sequence | RNAcompete 7-mer binding Z-score |
| --- | --- |
| CUUUAUA | -0.752 |
| CGUGGGU | 2.43 |
| AAGGAGG | 4.62 |
| GGGAAAA | 3.43 |
| AGGGGUC | 1.76 |
| GAUAUGG | 3.32 |
| AGUGGGU | 3.35 |
| AUCUCGC | -0.894 |
| UCGGGGU | 1.76 |
| AAUUCAC | -0.643 |
| AAGGAAG | 4.04 |
| CGGGUGU | 1.83 |
| GAAGGGU | 4.15 |
| CGAAGGG | 2.68 |
| AGAAGAG | 1.61 |
| UGGUAGG | 3.16 |
| AACAGGC | 1.62 |
| UCAGCGU | -0.26 |
| AAGGUGA | 3.62 |
| CAGGGGG | 2.58 |
| UGAUUCC | -0.668 |
| GUCGCUG | 0.0495 |
| AAUGGGU | 4.1 |

| Sequence | RNAcompete 7-mer binding Z-score |
| --- | --- |
| AUGGGGA | 4.23 |
| UUAGCUC | -0.781 |
| CUAGGGU | 2 |
| AAUGGCG | 2.02 |
| GGACGGG | 4.18 |
| ACAAUCG | -0.173 |
| GAGGAAU | 1.71 |
| ACGUUUC | -0.912 |
| GAUGAGG | 3.6 |
| GUAUUGA | -0.107 |
| UGGAGUG | 2.72 |
| UGGGGAA | 3.58 |
| GGGCCCA | -0.151 |
| ACAGGGC | 2.36 |
| ACAGAUU | -0.242 |
| ACGGGUU | 2.32 |
| AAAGGUC | 1.46 |
| GUUAGUG | 0.953 |
| AAGUUAC | -0.289 |
| CUAGACA | -0.621 |
| UGCGUGA | 0.381 |
| UUGGGGG | 3.03 |
| AAGGCAA | 1.95 |

| Sequence | RNAcompete 7-mer binding Z-score |
| --- | --- |
| GAGUAGA | 1.4 |
| GCAAGGG | 3.28 |
| GGGGGUG | 3.43 |
| GGGUGAA | 3.66 |
| AGUAUGC | 0.0204 |
| GGCGGGU | 2.57 |
| UAUCUAC | -0.548 |
| AGCGCGC | -0.282 |
| CUAACGA | -0.566 |
| AUGGGAG | 3.64 |
| GGGUAAG | 3.97 |
| GGUGGCA | 2.34 |
| AAAGAAC | -0.0343 |
| CGAACGC | -0.256 |
| GGCAAAG | 1.95 |
| AUCCCUC | -0.759 |
| AGGUUGU | 0.691 |
| GGGUGGU | 4.19 |
| GCUUUAA | -0.726 |
| UCCAUUU | -0.872 |
| GUCUCCU | -0.694 |
| CCGGCAC | -0.388 |
| AGGAGGA | 2.22 |

— the supplement of paper PMC5499739
